Data reported in ChEMBL document CHEMBL1961873, “Compounds: GSK PKIS; Assays: Nanosyn kinase panel” (2012).

What was measured:
[1] = biological target: T1, Serine/threonine-protein kinase D2 (Homo sapiens) (UniProt Q9BZL6); conditions: at 1 µM;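 note: mean value of PRKD2 inhibition, from the GSK PKIS screening panel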
T1 sequence (whole entry): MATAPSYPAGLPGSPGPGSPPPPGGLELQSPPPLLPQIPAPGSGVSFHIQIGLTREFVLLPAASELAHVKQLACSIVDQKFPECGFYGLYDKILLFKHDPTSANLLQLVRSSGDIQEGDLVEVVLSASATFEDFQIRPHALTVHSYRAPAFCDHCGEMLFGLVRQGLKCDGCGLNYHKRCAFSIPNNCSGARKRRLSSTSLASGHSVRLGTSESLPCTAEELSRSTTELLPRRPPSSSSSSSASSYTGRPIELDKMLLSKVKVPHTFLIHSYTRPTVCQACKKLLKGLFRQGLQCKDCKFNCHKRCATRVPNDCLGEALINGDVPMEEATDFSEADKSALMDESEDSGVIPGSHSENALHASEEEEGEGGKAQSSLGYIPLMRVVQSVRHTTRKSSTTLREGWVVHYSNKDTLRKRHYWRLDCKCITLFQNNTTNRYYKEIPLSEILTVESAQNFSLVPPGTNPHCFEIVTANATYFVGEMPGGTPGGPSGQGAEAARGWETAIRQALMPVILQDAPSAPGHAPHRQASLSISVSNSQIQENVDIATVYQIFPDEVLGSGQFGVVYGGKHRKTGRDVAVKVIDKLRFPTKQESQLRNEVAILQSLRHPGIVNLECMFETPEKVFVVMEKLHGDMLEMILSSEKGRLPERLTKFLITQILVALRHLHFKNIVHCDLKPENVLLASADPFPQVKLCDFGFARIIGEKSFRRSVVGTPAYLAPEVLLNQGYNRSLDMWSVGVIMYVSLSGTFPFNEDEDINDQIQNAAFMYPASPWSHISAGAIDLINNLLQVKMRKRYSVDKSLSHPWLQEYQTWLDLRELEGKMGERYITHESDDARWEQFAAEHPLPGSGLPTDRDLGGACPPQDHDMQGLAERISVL

[2] = biological target: T2, Serine/threonine-protein kinase D3 (Homo sapiens) (UniProt O94806); conditions: at 0.1 µM
T2 sequence (whole entry): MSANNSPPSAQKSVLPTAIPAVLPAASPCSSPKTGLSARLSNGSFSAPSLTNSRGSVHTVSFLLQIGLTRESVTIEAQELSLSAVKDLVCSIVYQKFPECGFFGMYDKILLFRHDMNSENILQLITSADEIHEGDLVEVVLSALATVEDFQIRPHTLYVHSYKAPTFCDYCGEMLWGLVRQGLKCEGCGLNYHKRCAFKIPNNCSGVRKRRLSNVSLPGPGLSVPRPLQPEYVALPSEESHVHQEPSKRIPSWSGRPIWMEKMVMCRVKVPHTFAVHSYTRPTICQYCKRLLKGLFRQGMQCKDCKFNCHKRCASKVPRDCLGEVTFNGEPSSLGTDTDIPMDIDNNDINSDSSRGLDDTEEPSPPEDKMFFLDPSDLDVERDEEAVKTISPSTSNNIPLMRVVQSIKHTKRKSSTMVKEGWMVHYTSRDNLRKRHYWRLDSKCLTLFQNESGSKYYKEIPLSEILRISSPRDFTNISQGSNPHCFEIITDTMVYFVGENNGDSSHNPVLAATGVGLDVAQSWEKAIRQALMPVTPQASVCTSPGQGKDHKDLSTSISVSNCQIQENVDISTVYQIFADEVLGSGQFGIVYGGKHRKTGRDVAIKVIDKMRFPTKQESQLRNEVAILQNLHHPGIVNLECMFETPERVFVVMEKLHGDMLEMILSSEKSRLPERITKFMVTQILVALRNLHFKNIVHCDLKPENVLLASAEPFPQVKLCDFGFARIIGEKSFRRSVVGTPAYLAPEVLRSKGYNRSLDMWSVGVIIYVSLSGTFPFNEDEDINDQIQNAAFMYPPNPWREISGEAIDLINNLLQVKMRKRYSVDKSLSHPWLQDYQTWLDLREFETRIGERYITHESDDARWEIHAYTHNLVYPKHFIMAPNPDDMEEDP

[3] = biological target: T2, Serine/threonine-protein kinase D3 (Homo sapiens); conditions: at 1 µM
[4] = biological target: T3, cGMP-dependent protein kinase 1 (Homo sapiens) (UniProt Q13976); conditions: at 0.1 µM
T3 sequence (whole entry): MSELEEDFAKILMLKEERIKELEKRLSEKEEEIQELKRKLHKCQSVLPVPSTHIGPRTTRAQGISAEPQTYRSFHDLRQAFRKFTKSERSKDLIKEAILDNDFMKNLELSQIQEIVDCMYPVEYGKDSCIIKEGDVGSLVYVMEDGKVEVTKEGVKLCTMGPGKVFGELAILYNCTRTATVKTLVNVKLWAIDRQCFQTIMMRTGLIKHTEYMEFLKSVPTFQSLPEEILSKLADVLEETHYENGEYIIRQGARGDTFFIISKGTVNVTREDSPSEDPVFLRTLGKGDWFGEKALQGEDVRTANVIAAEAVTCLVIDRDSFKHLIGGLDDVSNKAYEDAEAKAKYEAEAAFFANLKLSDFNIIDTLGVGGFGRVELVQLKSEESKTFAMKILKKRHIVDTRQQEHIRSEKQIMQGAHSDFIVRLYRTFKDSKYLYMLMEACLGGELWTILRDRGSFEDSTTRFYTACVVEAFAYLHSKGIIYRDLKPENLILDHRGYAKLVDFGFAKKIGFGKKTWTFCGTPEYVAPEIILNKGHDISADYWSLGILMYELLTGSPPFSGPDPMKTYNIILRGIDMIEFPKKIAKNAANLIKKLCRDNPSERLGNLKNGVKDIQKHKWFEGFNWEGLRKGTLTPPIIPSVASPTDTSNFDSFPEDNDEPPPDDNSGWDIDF

[5] = biological target: T3, cGMP-dependent protein kinase 1 (Homo sapiens); conditions: at 1 µM
[6] = biological target: T4, cGMP-dependent protein kinase 2 (Homo sapiens) (UniProt Q13237); conditions: at 0.1 µM
T4 sequence (whole entry): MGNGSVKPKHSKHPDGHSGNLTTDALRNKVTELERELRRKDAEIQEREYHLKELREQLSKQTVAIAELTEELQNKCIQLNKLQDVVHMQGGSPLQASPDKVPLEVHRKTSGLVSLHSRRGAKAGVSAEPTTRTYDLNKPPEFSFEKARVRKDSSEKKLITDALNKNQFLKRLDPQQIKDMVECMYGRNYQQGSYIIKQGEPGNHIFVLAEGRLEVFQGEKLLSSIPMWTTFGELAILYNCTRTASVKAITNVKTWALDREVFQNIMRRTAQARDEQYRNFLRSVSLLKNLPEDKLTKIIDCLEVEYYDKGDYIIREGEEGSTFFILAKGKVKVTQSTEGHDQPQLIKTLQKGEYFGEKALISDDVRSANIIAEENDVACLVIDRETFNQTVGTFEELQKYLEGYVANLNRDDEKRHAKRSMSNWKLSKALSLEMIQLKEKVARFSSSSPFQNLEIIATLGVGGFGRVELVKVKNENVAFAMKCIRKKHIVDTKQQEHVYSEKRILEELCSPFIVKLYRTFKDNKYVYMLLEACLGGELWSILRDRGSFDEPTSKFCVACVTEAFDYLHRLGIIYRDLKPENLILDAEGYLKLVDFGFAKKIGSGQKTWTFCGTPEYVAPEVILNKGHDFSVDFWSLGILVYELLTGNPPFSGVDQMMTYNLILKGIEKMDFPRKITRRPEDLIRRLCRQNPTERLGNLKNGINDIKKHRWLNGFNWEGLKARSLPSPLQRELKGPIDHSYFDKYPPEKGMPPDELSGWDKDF

[7] = biological target: T4, cGMP-dependent protein kinase 2 (Homo sapiens); conditions: at 1 µM
[8] = biological target: T5, cAMP-dependent protein kinase catalytic subunit PRKX (Homo sapiens) (UniProt P51817); conditions: at 0.1 µM
T5 sequence (whole entry): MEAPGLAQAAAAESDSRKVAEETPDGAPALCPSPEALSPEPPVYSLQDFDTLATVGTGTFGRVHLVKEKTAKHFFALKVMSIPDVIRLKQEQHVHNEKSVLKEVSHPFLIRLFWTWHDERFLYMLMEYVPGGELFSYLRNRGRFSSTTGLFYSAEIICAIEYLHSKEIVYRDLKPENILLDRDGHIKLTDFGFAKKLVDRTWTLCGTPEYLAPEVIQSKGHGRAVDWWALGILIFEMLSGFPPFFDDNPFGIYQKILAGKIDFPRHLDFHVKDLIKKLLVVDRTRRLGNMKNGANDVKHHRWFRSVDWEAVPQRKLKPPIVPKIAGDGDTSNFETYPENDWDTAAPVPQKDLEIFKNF

[9] = biological target: T5, cAMP-dependent protein kinase catalytic subunit PRKX (Homo sapiens); conditions: at 1 µM
[10] = biological target: Rho-associated protein kinase 1 (Homo sapiens) (UniProt Q13464); conditions: at 0.1 µM
Rho-associated protein kinase 1 (Homo sapiens), sequence (Q13464 2-1354 limits assumed): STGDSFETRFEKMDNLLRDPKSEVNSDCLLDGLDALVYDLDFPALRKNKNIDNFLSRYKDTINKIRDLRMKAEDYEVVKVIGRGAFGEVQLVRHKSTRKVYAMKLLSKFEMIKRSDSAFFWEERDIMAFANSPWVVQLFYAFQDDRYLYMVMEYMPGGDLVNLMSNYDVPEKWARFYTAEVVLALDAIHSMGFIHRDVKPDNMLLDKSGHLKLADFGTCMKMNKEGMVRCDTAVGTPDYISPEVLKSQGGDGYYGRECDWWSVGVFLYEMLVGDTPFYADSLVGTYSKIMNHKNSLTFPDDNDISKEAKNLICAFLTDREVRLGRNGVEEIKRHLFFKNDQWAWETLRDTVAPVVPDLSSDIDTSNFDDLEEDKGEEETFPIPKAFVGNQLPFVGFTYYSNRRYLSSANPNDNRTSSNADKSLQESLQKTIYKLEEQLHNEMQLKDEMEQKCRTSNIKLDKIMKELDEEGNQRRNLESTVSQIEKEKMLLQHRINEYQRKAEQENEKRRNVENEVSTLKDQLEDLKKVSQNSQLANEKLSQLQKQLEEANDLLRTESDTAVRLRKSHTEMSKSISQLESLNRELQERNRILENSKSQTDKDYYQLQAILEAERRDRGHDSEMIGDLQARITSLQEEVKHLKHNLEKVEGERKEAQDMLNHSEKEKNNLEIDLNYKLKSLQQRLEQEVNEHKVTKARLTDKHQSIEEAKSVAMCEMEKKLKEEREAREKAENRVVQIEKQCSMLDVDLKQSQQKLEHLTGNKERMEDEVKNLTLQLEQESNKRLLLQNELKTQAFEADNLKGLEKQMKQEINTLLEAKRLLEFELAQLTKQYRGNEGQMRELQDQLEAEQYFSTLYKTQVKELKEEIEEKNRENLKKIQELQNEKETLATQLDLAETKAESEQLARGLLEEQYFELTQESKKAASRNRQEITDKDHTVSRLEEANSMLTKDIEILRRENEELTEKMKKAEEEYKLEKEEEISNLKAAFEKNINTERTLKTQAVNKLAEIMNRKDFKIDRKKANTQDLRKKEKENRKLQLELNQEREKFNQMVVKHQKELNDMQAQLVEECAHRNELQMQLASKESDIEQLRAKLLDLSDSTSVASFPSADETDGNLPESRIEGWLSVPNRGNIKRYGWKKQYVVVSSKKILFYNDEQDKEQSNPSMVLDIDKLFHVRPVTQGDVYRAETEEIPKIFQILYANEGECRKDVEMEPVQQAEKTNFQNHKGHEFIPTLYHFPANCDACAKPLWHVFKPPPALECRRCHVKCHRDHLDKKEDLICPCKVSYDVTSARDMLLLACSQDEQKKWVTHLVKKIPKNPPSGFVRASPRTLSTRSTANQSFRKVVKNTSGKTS

[11] = biological target: Rho-associated protein kinase 1 (Homo sapiens) (UniProt Q13464); conditions: at 1 µM
[12] = biological target: Rho-associated protein kinase 2 (Homo sapiens) (UniProt O75116); conditions: at 0.1 µM
Rho-associated protein kinase 2 (Homo sapiens), sequence (O75116 whole entry, looked up): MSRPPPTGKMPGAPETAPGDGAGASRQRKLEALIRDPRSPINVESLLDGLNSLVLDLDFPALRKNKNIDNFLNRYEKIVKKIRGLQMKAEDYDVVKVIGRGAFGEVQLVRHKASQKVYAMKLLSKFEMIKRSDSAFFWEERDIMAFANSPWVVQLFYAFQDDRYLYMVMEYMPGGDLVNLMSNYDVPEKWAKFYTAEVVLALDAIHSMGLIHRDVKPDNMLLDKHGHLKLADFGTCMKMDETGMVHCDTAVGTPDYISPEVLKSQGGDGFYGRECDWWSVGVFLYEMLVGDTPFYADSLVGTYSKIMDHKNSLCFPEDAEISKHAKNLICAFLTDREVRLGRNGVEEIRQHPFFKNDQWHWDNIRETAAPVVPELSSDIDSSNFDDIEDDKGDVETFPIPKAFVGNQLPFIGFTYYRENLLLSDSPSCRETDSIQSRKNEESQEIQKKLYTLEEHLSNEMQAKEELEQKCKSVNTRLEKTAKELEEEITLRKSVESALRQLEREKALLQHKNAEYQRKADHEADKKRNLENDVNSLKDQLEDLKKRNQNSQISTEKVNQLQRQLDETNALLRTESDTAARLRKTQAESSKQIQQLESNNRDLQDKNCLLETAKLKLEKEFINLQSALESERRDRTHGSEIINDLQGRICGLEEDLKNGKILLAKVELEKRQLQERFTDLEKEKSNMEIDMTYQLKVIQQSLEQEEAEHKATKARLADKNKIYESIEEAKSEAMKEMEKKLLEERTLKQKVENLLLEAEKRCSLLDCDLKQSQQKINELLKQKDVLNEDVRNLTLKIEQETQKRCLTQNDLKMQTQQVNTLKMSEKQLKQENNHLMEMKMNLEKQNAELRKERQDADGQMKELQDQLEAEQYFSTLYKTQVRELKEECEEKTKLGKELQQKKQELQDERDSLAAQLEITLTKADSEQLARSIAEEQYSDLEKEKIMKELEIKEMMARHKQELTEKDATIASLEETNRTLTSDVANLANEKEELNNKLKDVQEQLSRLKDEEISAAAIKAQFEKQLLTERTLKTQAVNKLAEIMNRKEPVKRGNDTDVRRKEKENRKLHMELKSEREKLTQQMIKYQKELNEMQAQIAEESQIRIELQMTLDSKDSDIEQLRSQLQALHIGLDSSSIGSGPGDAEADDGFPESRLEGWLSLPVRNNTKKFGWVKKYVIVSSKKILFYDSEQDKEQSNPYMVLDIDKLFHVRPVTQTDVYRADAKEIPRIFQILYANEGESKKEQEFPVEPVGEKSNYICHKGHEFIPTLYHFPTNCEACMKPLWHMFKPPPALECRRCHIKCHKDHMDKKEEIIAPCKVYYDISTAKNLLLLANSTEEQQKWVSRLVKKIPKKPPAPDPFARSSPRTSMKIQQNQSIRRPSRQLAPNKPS

[13] = biological target: Rho-associated protein kinase 2 (Homo sapiens) (UniProt O75116); conditions: at 1 µM
[14] = biological target: Ribosomal protein S6 kinase alpha-1 (Homo sapiens) (UniProt Q15418); conditions: at 0.1 µM
Ribosomal protein S6 kinase alpha-1 (Homo sapiens), sequence (Q15418 whole entry): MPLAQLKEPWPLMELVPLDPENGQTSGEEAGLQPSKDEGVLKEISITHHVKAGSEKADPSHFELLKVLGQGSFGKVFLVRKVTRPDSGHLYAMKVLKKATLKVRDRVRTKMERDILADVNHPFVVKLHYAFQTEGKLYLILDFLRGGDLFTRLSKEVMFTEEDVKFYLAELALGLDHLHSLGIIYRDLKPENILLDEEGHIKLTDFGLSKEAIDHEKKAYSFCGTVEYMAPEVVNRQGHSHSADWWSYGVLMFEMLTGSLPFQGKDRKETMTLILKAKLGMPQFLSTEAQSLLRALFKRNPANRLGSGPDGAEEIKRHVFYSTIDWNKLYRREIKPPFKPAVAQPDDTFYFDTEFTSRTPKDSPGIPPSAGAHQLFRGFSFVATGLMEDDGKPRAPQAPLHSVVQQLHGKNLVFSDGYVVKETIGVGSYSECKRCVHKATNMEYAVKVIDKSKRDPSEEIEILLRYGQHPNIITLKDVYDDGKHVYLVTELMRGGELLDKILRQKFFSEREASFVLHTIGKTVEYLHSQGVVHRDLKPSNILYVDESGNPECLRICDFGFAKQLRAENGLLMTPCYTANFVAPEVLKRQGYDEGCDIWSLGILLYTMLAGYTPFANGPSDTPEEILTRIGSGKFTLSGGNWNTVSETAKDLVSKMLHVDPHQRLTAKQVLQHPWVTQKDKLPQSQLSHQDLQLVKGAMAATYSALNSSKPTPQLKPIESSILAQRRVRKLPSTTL

[15] = biological target: Ribosomal protein S6 kinase alpha-1 (Homo sapiens) (UniProt Q15418); conditions: at 1 µM
[16] = biological target: Ribosomal protein S6 kinase alpha-3 (Homo sapiens) (UniProt P51812); conditions: at 0.1 µM
Ribosomal protein S6 kinase alpha-3 (Homo sapiens), sequence (P51812 whole entry): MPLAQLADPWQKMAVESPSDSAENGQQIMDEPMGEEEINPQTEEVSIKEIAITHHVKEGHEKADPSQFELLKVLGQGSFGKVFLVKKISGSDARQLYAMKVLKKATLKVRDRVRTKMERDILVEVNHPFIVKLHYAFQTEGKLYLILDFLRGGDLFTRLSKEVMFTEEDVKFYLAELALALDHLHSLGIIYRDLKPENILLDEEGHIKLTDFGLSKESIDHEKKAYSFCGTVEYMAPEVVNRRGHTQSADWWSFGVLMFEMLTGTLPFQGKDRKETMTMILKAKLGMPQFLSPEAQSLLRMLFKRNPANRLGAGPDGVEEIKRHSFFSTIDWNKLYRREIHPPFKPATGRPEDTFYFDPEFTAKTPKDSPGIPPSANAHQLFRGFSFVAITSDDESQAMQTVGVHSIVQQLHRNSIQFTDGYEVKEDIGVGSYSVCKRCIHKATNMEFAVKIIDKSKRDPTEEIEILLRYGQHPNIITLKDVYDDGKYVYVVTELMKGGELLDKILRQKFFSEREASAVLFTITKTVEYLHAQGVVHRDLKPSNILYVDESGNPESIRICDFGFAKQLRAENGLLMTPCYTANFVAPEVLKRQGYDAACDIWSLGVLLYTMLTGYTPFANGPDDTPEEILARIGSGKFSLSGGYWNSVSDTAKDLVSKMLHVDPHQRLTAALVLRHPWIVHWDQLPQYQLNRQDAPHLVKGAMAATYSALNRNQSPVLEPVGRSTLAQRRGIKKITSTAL

[17] = biological target: Ribosomal protein S6 kinase alpha-3 (Homo sapiens) (UniProt P51812); conditions: at 1 µM
[18] = biological target: Ribosomal protein S6 kinase alpha-2 (Homo sapiens) (UniProt Q15349); conditions: at 0.1 µM
Ribosomal protein S6 kinase alpha-2 (Homo sapiens), sequence (Q15349 whole entry): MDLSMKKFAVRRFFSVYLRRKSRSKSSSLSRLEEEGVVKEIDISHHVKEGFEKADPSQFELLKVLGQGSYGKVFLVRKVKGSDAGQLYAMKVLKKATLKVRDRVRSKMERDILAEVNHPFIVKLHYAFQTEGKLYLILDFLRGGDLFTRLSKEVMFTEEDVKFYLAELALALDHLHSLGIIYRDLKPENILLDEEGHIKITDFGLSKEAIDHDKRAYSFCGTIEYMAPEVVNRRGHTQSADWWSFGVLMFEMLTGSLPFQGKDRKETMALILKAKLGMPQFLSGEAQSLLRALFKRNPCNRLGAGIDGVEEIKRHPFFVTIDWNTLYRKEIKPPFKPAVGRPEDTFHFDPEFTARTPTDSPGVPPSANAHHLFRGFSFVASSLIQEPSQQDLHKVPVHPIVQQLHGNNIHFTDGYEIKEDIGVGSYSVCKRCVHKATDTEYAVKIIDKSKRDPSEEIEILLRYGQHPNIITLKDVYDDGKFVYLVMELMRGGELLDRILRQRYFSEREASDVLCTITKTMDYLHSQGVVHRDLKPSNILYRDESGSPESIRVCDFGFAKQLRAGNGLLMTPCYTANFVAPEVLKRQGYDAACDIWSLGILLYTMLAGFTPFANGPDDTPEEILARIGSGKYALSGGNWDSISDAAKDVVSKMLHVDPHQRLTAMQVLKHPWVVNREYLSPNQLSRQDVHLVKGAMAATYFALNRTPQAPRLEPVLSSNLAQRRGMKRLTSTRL

[19] = biological target: Ribosomal protein S6 kinase alpha-2 (Homo sapiens) (UniProt Q15349); conditions: at 1 µM
[20] = biological target: Ribosomal protein S6 kinase alpha-6 (Homo sapiens) (UniProt Q9UK32); conditions: at 0.1 µM;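 note: reported value is the mean inhibition of RSK4, from the GSK PKIS kinase inhibitor screen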

Row | Compound | inhibition [1] [%] | inhibition [2] [%] | inhibition [3] [%] | inhibition [4] [%] | inhibition [5] [%] | inhibition [6] [%] | inhibition [7] [%] | inhibition [8] [%] | inhibition [9] [%] | inhibition [10] [%] | inhibition [11] [%] | inhibition [12] [%] | inhibition [13] [%] | inhibition [14] [%] | inhibition [15] [%] | inhibition [16] [%] | inhibition [17] [%] | inhibition [18] [%] | inhibition [19] [%] | inhibition [20] [%]
1 | O=S(=O)(CCNCc1ccc(-c2ccc3ncnc(Nc4ccc(OCc5cccc(F)c5)c(Cl)c4)c3c2)o1)c1ccccc1 | 4.53 | 5.12 | 5.2 | 4.89 | 3.93 | 3.34 | 3.34 | 2.74 | 2.77 | 2.37 | 3.67 | 3.77 | 5.56 | 2.26 | 4.3 | 0.92 | 0.8 | 1.16 | 2.98 | 0.95
2 | CC(=O)Nc1cccc(C#Cc2cncnc2Nc2ccc(OCc3cccc(F)c3)c(Cl)c2)c1 | 3.79 | 2.13 | 2.46 | 3.13 | 3.55 | 2.86 | 1.98 | 1.66 | 1.17 | 1.07 | 0.67 | 0.44 | 0.1 | 0.12 | -1.94 | 0.9 | -0.35 | 1.46 | 0.33 | 0.92
3 | [O-][S+]1CCN(Cc2ccc(-c3ccc4ncnc(Nc5ccc(OCc6cccc(F)c6)c(Cl)c5)c4c3)o2)CC1 | 6.63 | 4.66 | 6.53 | 3.87 | 3.85 | 3.53 | 5.63 | 2.88 | 2.98 | 2.1 | 4.37 | 2.9 | 5.33 | 2.31 | 3.99 | 0.59 | 0.78 | 3.09 | 3.37 | 1.65
4 | Fc1cccc(COc2ccc(Nc3ncnc4sc(-c5ccco5)cc34)cc2Cl)c1 | 2.52 | 5.28 | 4.41 | 2.93 | 1.81 | 1.59 | -0.65 | 2.01 | 2.86 | 2.54 | 2.72 | 3.35 | 4.12 | 2.09 | 2.91 | 1.55 | 3.12 | 2.51 | 2.48 | 1.33
5 | CCn1c(-c2nonc2N)nc2c(C#CC(C)(C)O)nc(OC[C@H](N)c3ccccc3)cc21 | 25.6 | 5.89 | 28.6 | 23.8 | 71.3 | 56.9 | 78.8 | 84.2 | 87.1 | 2.85 | 24.7 | 9.12 | 51.3 | 3.36 | 12.8 | 1.74 | 14.5 | 3.19 | 10.7 | 1.53
6 | CS(=O)(=O)CCNCc1coc(-c2ccc3ncnc(Nc4ccc(OCc5ccccc5)cc4)c3c2)c1 | 2.1 | 2.3 | 3.06 | 1.72 | 3.25 | 1.73 | 3.41 | 1.12 | 0.96 | 0.65 | 1.33 | 1.66 | 1.35 | 2.08 | 2.82 | 2.71 | 3.03 | 3.38 | 3.14 | 2.43
